# A selection: hits, their analogues and other compounds. The true share with any hit is near 2.4%.
# D2 ag-1: agonists of human D2 dopamine receptor (beta-arrestin); P14416; DiscoveRx PathHunter D2 beta-arrestin, luminescence, 90 min; 100% = 57 uM dopamine signal; activation, % (no concentration beside the values); 360,000 tested, 0.084% active; AID 624465; in the data active means activation above about 40%; inconclusive means between about 15% and that limit
#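 DiscoveRx PathHunter D2 beta-arrestin cells (2,100/well) attached overnight, then compound-stimulated 90 min at 37 C in HBSS/10 mM HEPES/0.1% Tween-20 buffer; beta-galactosidase complementation read by luminescence after 1 h at ambient temperature. Dopamine 57 uM final (EC100) as control.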
# D2 PAM-1: D2 dopamine receptor (human) potentiation. P14416. HEK293 T-REx D2, calcium flux, EC20 dopamine potentiation. potentiation, % at 10 µM. 340,000 tested, 0.34% active. AID 485347;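 active means potentiation over 3 SD above the plate norm, cut at about 30% in these data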
#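 Potentiation of an EC20 dopamine calcium response is measured in a force-coupled, tetracycline-inducible Hek293 Trex D2 line. Compound-only kinetic reads over 180 s flag agonists before dopamine addition.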
# D2 ag-2: activates the human D2 dopamine receptor; activation, % at 2 µM; HEK293 T-REx D2 cells, calcium flux agonist mode; P14416; 340,000 tested, 0.53% active; AID 485358;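 active means activation over 3 SD above normal in the single-dose calcium agonist read, cut at about 30% in these data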
#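 In this primary screen, compounds producing a positive calcium signal within 180 s of addition to tetracycline-induced, force-coupled HEK293 Trex D2 cells are flagged; cells are dye-loaded with a no-wash calcium kit beforehand.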
# D2 PAM-2: human D2 receptor positive allosteric modulation. P14416. DiscoveRx D2 beta-arrestin cells, luminescence, 90 min; 100% = 57 uM dopamine signal. potentiation, % (no concentration beside the values). 360,000 tested, 0.23% active; in the data active means potentiation above about 50%; inconclusive means mostly about 30% to 49%
#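 D2 cells co-treated with compound plus 50 nM dopamine (EC20) for 90 min at 37 deg C to detect potentiation. Beta-arrestin recruitment was read as enzyme-fragment luminescence after 1 h at ambient temperature. Full response was set by 57 uM dopamine.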
# D2 antagonist: antagonists of human D2 dopamine receptor; P14416; 340,000 tested, 2% active; inhibition, % at 10 µM; HEK293 TREx D2 cells, calcium flux, dopamine EC80; in the data active means inhibition above about 30%; inactive means below that, where a call was filed
#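 Calcium flux kinetic readout in an inducible HEK293 TREx D2 line plated overnight at 30 C. After 180 s compound exposure, an EC80 dopamine challenge follows with another 180 s kinetic read to detect antagonism.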
# D3 ag: D3 receptor agonism confirmed, beta-arrestin readout; shares compounds with D2 ag-2; DiscoveRx D3 beta-arrestin cells, luminescence, 90 min; Potency, µM (doses to about 76.9 µM), actives largely listed as activators; 2,300 tested, 4% active; further: nearly all actives have a fitted effect of over 70% in size
# Target sequence (P35462 whole entry, looked up): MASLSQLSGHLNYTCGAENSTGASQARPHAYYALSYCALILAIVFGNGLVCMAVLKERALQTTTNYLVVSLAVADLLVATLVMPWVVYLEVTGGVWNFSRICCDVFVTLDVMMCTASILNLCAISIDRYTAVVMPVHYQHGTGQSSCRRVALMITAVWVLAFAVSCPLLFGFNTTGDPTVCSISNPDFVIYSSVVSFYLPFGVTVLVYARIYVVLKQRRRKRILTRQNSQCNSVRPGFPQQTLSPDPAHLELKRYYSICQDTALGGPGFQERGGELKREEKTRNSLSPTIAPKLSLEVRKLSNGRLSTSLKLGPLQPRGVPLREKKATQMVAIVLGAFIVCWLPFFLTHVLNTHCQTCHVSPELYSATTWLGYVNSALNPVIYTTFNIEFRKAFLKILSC
# D2 ag-3: D2 receptor agonism, beta-arrestin counterscreen | Potency, µM (highest dose often 76.9 µM), hits mostly activators | 2,300 tested, 5.9% active | shares compounds with D2 ag-2 | DiscoveRx PathHunter D2 beta-arrestin, luminescence, 90 min; response scale: percent relative to full dopamine signal; further: nearly all actives have a fitted effect of over 70% in size
# Hits are given with their value; n = inactive; u = inconclusive; x = no result shown. Unless noted, the call rests on the fitted dose curve; in most records, active means well fitted activation curve with a large enough effect; inconclusive means small, poorly fitted or top-dose-only effect; inactive means flat fitted curve, though single readings scatter.
SMILES,D2 ag-1,D2 PAM-1,D2 ag-2,D2 PAM-2,D2 antagonist,D3 ag,D2 ag-3
Cc1cccc(C)c1OCc1nc2c3cnn(-c4ccccc4Br)c3ncn2n1,x,n,n,x,x,x,x
COc1ccc(NC(=O)C2CCCN(S(=O)(=O)c3ccc4c(c3)CCCC(=O)N4)C2)cc1OC (configuration not stated),x,n,n,x,x,x,x
CCOC(=O)c1cc(S(=O)(=O)N2CCN(Cc3ccccc3)CC2)cn1C,n,n,n,n,n,x,x
CN1CCc2c(sc(/N=C/c3cc(C(C)(C)C)ccc3O)c2C#N)C1,43.2,n,92.3,n,89.5,n,u
O=c1[nH]c(C2CCCN(S(=O)(=O)c3ccc(F)cc3)C2)nc2c1nnn2Cc1ccc(F)cc1 (configuration not stated),n,n,n,n,67.8,n,n
CCN1CCCC1CNC(=O)c1cc(S(N)(=O)=O)ccc1OC (configuration not stated),n,x,x,n,x,x,x
Cc1ccc(C)c(CSc2nc3c([nH]c4ccccc43)c(=O)n2C)c1,x,n,n,x,x,x,x
CCN1CCN(C(=O)CNC(=O)c2nn(-c3ccc(OC)cc3)c(=O)c3ccccc23)CC1,n,n,51.1,n,n,n,n
COc1ccc(OCC(=O)Nc2ccc3c(c2)nc(CCN2CCN(c4ccccn4)CC2)n3C)cc1,n,x,x,n,x,x,x
CSc1cccc(NC(=O)Cn2c3ncccc3c(=O)n2-c2ccc(C)cc2)c1,x,n,n,x,x,x,x
O=[N+]([O-])c1ccc(N2CCN(Cc3ccc([N+](=O)[O-])o3)CC2)cc1,n,n,n,n,n,x,x
CCCNC(=O)Nc1ccc2c(c1)N(C)C(=O)c1ccccc1S2,n,n,n,n,n,x,x
Cc1cccc(CCNC(=O)c2sc3nc4n(c(=O)c3c2C)CCCC4)c1,x,x,n,x,x,x,x
O=C(c1ccc(Br)o1)N1CCN(Cc2ccc3c(c2)OCO3)CC1,n,n,70.0,n,58.4,n,n
CCCOc1ccc(C2C(=O)N(C3CCCCC3)CC(=O)N2CCc2ccccc2)cc1OC (configuration not stated),x,n,n,x,x,x,x
CN(Cc1ccccc1)CC(O)COc1ccc(CNCCCOc2cccnc2)cc1 (configuration not stated),n,n,n,n,n,x,x
CN(C)S(=O)(=O)c1ccc2c(c1)N(CC(=O)N1CCN(c3ccccc3F)CC1)CCS2,x,n,n,x,x,x,x
CC(C)(C)OC(=O)N1CCC(c2c(C(=O)NCc3ccccn3)cnn2-c2ccccc2)CC1,x,n,n,x,x,x,x
CCCN(CC(=O)Nc1ccc(Cl)cc1Cl)C(=O)/C=C/c1ccco1,n,n,42,n,n,n,n
Cc1cccc(NC(=O)Cn2nc3c4ccccc4n(Cc4ccccc4)cc-3c2=O)c1,x,n,n,x,x,x,x
Cc1ccc(Cl)cc1NC(=O)CCCN1C(=O)CCn2nc(-c3cn(C)c4ccccc34)cc21,x,n,n,x,x,x,x
O=C(CCSc1ccc(Cl)cc1)NCc1ccncc1,n,n,n,n,n,x,x
O=C1C2CCCN2C(=O)N1CCCCN1CCN(c2ccccc2)CC1 (configuration not stated),u,n,86,n,62,u,u
COc1ccc(NC(=O)CC2C(=O)N(c3cccc(OC)c3)C(=O)N2CCC2=CCCCC2)cc1 (configuration not stated),x,n,n,x,x,x,x
CCCCCCCCCCCCCCCCn1cc[n+](CC(C)=O)c1,n,n,n,n,n,x,x
SMILES,D2 ag-1,D2 PAM-1,D2 ag-2,D2 PAM-2,D2 antagonist,D3 ag,D2 ag-3
CCCN(CCC)CCNC(=O)CCC(=O)Nc1ccc2nc(N3CCN(C)CC3)cc(C)c2c1,n,n,n,n,n,n,n
COc1ccc2cc3cc(C(=O)NCCN4CCc5ccccc5C4)sc3nc2c1,n,n,72.1,n,n,n,u
N/C(=N\OC(=O)c1ccco1)c1cccc(Br)c1,n,n,n,n,n,x,x
Cc1ccc2cc(C#N)c(SCC(=O)NCC3CCCO3)nc2c1 (configuration not stated),n,n,n,n,n,x,x
CCOC(=O)CNC(=O)C12CC3CC(C1)CC(c1ccc(C)cc1)(C3)C2,n,n,n,n,n,x,x
Cc1cccc(OCc2nnc(SCC(=O)N3CCCC3)o2)c1,n,n,n,n,n,x,x
COc1ccc(C(=O)Nc2cc(-c3cccc(C)c3)nn2-c2ccccc2)cc1,x,n,n,x,x,x,x
COc1ccc(/C=C/C(=O)N2CCC(c3nc4ccccc4o3)CC2)cc1OC,x,n,n,x,x,x,x
Cc1ccc(CSc2ccc(S(=O)(=O)N3CCCC3)cn2)cc1,n,n,n,n,n,x,x
CCOC(=O)[C@H]1[C@H]2COc3ccc(Br)cc3[C@@H]2N2C(=O)CN(Cc3ccco3)C(=O)[C@@]12C,n,n,n,n,n,n,n
CCOC(=O)N1CCC(N2CCN(Cc3ccc(F)c(F)c3)C(CCO)C2)CC1 (configuration not stated),n,n,39.8,n,n,n,n
COc1ccccc1N1CCN(CCCNC(=O)Nc2ccccc2C)CC1,n,n,n,n,87,n,n
CCSC1=N/C(=C\c2ccc3c(c2)OCO3)C(=O)S1,n,n,n,n,30,n,n
COc1ccc(-c2nnc(SCC(=O)NNC(=O)c3ccc(C)cc3)o2)cc1,n,n,n,n,n,x,x
CCOC(=O)c1[nH]c(C)c(CCC(=O)NCc2ccccc2Cl)c1C,x,n,n,x,x,x,x
O=C(CSc1nc2c([nH]c3ccccc32)c(=O)n1-c1ccccc1)N1CCCC1,x,n,n,x,x,x,x
CN(C)CC/C=C1\c2ccccc2Sc2cc(F)c(Cl)cc21,n,x,x,n,x,x,x
C=CCn1c(COc2ccc(Cl)cc2)nnc1SCC(=O)Nc1ccc(S(N)(=O)=O)cc1,n,n,59,n,n,n,n
COC(=O)c1ccc(NC(=S)N(Cc2cccnc2)Cc2ccco2)cc1,n,n,n,n,n,x,x
CCn1ccc2cc(S(=O)(=O)N3CCCN(C(=O)NCC(=O)OC)CC3)ccc21,x,n,x,x,x,x,x
C=CCn1c(SCC(=O)N2c3ccccc3Sc3ccccc32)nnc1-c1ccco1,n,n,n,n,n,x,x
Cn1c(N)c(C(=O)CSc2nnc(-c3cccs3)n2C2CC2)c(=O)[nH]c1=O,u,n,77,n,n,n,n

# High-throughput results (PubChem)
